Assay results published in PubChem BioAssay.
This is one part of the list. Active and inactive are the calls of the source. Unless noted, no stated cut-off is given here; in the data, active means inhibition above about 25%; inactive means the rest.

Tests used:
[1] = molecular target: Insulin-degrading enzyme (Homo sapiens) (UniProt P14735); assay: human IDE inhibitors in live cells, confirmation, fluorescence polarization, HEK cells, FAbetaB substrate (AID 435028;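 active means mean inhibition across triplicate wells above the cutoff set by the earlier primary insulin-degrading enzyme screen, cut at about 16% in these data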;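 further: 0% = DMSO wells and 100% = 60 µM reference IDE inhibitor Ii1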); details: FAbetaB cleavage, at 5.59 µM, hits give high values
Chain of Insulin-degrading enzyme (Homo sapiens) (P14735 whole entry, looked up): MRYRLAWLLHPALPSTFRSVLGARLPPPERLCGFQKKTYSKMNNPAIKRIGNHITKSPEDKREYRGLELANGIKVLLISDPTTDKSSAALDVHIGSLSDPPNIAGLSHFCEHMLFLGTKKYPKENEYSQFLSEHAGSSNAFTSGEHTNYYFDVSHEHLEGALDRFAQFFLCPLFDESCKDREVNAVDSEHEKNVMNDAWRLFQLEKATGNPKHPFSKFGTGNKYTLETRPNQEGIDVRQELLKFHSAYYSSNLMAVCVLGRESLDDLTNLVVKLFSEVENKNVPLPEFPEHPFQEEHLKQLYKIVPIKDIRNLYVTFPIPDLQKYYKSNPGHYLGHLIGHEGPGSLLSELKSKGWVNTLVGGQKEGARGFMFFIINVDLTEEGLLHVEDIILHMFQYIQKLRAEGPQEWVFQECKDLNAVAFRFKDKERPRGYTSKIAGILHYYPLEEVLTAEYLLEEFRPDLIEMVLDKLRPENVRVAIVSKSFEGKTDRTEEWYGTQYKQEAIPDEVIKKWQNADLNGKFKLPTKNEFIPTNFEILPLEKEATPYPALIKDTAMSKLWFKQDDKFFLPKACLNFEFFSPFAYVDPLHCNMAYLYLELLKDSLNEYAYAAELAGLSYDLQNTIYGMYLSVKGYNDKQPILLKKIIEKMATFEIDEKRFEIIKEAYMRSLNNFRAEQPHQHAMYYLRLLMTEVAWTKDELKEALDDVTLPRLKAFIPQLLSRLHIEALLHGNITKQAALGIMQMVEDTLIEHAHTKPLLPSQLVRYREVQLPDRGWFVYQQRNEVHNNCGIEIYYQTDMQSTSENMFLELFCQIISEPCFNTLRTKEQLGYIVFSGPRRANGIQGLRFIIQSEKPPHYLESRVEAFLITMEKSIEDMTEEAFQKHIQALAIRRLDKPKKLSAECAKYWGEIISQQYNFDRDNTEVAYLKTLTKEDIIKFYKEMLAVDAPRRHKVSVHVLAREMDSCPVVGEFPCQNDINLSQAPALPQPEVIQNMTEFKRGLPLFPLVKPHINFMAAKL

[2] = cytotoxicity in HEK cells, cytotoxicity control for IDE inhibitor project, cell-based, luminescence (AID 449730; in the data active means inhibition above about 22%;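 further: 0% = vehicle wells and 100% = reference cytotoxic drug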); details: HEK293 cytotoxicity, ATP luminescence; at 5.59 µM; hits give high values
[3] = molecular target: Oxysterols receptor LXR-beta (Homo sapiens) (UniProt P55055); assay: LXR agonists, Gal4 luciferase reporter, confirmation, counter-screen for hcDAF-12 agonist project, cell-based, luminescence, HEK293, H. contortus campaign (AID 743027;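 active means mean percent activation of the reporter above a cutoff set as the average over tested compounds plus their standard deviation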); details: HEK293 Gal4-LXR tk-luc reporter, 24 h, at 6.8 µM, hits give high values, normalized: DMSO 0%, positive control 100%
Chain of Oxysterols receptor LXR-beta (Homo sapiens) (P55055 whole entry, looked up, the tested form may be a part): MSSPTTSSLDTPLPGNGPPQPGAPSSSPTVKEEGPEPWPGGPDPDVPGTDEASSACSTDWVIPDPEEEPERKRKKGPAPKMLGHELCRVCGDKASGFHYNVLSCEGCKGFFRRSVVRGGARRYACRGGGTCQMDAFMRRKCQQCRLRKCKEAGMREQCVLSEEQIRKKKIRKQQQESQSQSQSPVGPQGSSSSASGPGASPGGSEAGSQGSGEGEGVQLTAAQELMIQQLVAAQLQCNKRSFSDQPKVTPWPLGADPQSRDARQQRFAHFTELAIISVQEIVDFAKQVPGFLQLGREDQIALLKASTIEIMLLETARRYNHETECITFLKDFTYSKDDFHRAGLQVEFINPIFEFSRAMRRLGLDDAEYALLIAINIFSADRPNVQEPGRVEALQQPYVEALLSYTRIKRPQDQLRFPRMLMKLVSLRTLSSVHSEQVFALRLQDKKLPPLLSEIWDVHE

[4] = tested on: Nuclear hormone receptor DAF-12 (Haemonchus contortus); assay: H. contortus DAF-12 receptor agonists, confirmation, cell-based, luminescence, HEK293, lit1-tk-luc, triplicate (AID 743032;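 active means mean activation across triplicate tests above the threshold derived from the earlier primary screen, cut at about 5.5% in these data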;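 further: 0% = DMSO only wells and 100% = 3 µM Δ7-dafachronic acid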); details: HEK293 hcDAF-12 lit1-tk-luc reporter, at 6.8 µM, hits give high values, % of Δ7-dafachronic acid response
[5] = molecular target: Platelet-activating factor acetylhydrolase (Homo sapiens) (UniProt Q13093); assay: pPAFAH (PLA2G7) enzyme inhibitors, confirmation, biochemical, fluorescence polarization, human (AID 463230;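 active means mean inhibition of the triplicate above the hit cutoff set for the earlier primary screen, cut at about 25% in these data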;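 further: 0% = enzyme with DMSO and 100% = wells lacking pPAFAH enzyme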); details: recombinant pPAFAH, FP-Rh probe fluorescence polarization; at 3.39 µM; hits give high values
Chain of Platelet-activating factor acetylhydrolase (Homo sapiens) (Q13093 whole entry, looked up): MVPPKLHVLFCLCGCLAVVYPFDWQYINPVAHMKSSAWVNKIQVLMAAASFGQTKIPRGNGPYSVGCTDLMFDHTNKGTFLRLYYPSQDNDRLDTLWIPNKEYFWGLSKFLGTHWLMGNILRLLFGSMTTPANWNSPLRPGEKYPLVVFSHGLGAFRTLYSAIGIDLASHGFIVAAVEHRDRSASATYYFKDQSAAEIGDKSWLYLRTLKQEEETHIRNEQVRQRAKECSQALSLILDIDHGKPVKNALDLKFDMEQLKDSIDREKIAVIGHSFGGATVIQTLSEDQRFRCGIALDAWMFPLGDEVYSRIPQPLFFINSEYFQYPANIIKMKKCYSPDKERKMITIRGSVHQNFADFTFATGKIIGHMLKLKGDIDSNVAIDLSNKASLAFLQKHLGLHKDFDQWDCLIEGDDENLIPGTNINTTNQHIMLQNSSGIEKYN

[6] = molecular target: Serine protease HTRA1 (Homo sapiens) (UniProt Q92743); assay: HTRA1 protease inhibitors, retest, confirmation, biochemical, fluorescence polarization (AID 540248;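 active means mean inhibition over three repeats above a set limit taken from the earlier primary screen, cut at about 37% in these data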;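 further: 0% = HTRA1 with DMSO and 100% = wells lacking HTRA1; inhibitors block probe binding so polarization drops and inhibition rises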); details: recombinant HTRA1, FP-rhodamine activity-based probe, at 5.96 µM, hits give high values
[7] = molecular target: (Lyso)-N-acylphosphatidylethanolamine lipase (Mus musculus) (UniProt Q8VD66); assay: ABHD4 inhibitors, retest, confirmation, biochemical, fluorescence polarization, mouse (AID 720658;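 active means mean inhibition across replicates above the hit cutoff set in the primary screen, cut at about 30% in these data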;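 further: 0% = wild-type ABHD4 with DMSO and 100% = catalytically dead S159A mutant with DMSO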); details: purified mABHD4, FP-Rh probe fluorescence polarization; at 8.92 µM; hits give high values
Chain of (Lyso)-N-acylphosphatidylethanolamine lipase (Mus musculus) (Q8VD66 whole entry, looked up): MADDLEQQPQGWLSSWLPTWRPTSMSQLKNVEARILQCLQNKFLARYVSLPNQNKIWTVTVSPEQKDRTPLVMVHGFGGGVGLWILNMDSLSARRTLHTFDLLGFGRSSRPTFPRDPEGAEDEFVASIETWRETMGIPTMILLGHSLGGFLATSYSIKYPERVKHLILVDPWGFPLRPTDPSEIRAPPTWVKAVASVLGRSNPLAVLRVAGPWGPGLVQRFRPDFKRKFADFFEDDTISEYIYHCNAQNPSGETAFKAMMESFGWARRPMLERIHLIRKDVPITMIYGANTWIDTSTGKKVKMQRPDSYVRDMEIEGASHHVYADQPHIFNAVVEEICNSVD

[8] = growth loss of phage-infected E. coli expressing H. pylori AddAB, confirmation, AddAB inhibitor project, absorbance, E. coli V3065, T4 phage, triplicate (AID 488942;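 active means mean inhibition above a set limit taken from the earlier primary screen, cut at about 13% in these data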;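 further: higher means less bacterial growth since AddAB block lets phage replicate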); details: OD, at 11.9 µM, hits give high values, T4 phage with gene 2 nonsense mutations
[9] = growth loss of RecBCD+ E. coli with mutant T4 phage, counter-screen for AddAB inhibitor project, absorbance, V66 E. coli (AID 488955;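 active means mean inhibition above the mean of solvent-only control wells plus 3 SD, cut at about 4% in these data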;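 further: optical density read after an 18 h incubation at 37 °C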); details: OD growth, at 11.9 µM, hits give high values
[10] = bacterial viability inhibition counter-screen, confirmation, counter-screen for AddAB inhibitor project, absorbance (AID 488956); details: absorbance (AddAB counterscreen), at 11.9 µM, hits give high values
[11] = molecular target: Receptor-interacting serine/threonine-protein kinase 2 (Homo sapiens) (UniProt O43353); assay: NOD2-RIPK2 binding disruptors, retest, confirmation, fluorescence, CHO cells, BLA complementation, triplicate (AID 624370;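 active means mean inhibition across replicates above a set limit taken from the earlier primary screen, cut at about 21% in these data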;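 further: 0% = DMSO-only wells and the high end = clavulanate BLA-blocked wells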); details: CCF4 FRET, at 4.98 µM, hits give high values
Chain of Receptor-interacting serine/threonine-protein kinase 2 (Homo sapiens) (O43353 whole entry, looked up): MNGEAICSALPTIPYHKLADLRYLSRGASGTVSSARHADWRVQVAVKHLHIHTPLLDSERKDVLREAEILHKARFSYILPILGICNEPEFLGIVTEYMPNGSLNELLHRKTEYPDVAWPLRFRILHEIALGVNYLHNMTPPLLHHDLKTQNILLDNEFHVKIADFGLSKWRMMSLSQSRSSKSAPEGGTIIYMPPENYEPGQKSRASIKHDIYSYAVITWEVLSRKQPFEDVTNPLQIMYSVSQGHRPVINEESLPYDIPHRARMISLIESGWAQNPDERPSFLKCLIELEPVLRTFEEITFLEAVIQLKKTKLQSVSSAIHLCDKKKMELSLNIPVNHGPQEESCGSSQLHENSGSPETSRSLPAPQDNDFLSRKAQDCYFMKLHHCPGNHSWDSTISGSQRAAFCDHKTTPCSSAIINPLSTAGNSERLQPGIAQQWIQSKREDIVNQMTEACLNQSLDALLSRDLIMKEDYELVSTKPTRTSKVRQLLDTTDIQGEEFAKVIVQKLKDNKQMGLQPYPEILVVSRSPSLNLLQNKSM

[12] = beta-lactamase reporter inhibitors in CHO cells, confirmation, artefact control for NOD2-RIPK2 interaction inhibitor project, cell-based, CHO-K1 CMV-bla, CCF4 FRET, fluorescence (AID 624371;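 active means mean inhibition above the low-control mean inhibition plus three low-control SD, cut at about 11% in these data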;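 further: 0% = DMSO only wells and 100% = clavulanate high control wells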); details: CCF4 FRET ratio, counterscreen, at 4.98 µM, hits give high values
[13] = StAR promoter reporter inhibitors, counter-screen for LRH-1 inverse agonist project, cell-based, luminescence, high throughput (AID 651611; in the data active means inhibition above about 28%); details: StAR promoter luciferase reporter counterscreen, at 3.6 µM, hits give high values
[14] = molecular target: Nuclear receptor subfamily 5 group A member 2 (Homo sapiens) (UniProt O00482); assay: LRH-1 (NR5A2) inverse agonists, retest, confirmation, cell-based, luminescence (AID 651613; in the data active means inhibition above about 42%;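 further: HEK293T cells co-transfected with LRH-1 and StAR promoter luciferase reporter; 0% = vehicle wells and 100% = parental cells lacking receptor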); details: cell-based LRH-1 luciferase reporter, inverse agonism; at 3.6 µM; hits give high values
Chain of Nuclear receptor subfamily 5 group A member 2 (Homo sapiens) (O00482 whole entry, looked up): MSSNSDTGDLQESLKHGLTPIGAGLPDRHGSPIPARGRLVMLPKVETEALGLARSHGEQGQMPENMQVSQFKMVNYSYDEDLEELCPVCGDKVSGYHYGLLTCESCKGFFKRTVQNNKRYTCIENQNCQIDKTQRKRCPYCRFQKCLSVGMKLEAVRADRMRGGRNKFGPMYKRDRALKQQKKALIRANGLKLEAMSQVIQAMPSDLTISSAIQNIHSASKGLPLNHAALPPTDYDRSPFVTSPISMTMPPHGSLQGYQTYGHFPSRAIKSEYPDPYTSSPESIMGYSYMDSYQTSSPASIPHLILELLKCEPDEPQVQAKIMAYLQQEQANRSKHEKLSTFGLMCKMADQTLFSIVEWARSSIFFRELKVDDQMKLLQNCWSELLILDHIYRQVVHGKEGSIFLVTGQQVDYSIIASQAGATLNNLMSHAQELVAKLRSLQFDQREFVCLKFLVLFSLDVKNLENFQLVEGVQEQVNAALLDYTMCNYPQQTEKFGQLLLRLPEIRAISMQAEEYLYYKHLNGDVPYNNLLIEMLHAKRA

[15] = molecular target: Steroidogenic factor 1 (Homo sapiens) (UniProt Q13285); assay: SF1 (NR5A1) inverse agonists, counter-screen for LRH-1 inverse agonist project, cell-based, luminescence, high throughput (AID 651614; in the data active means inhibition above about 44%;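 further: cells cotransfected with StAR promoter reporter and SF1 expression vector; 0% = vehicle on cells with receptor and 100% = vehicle on cells lacking receptor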); details: cell-based SF1 luciferase reporter, at 3.6 µM, hits give high values
Chain of Steroidogenic factor 1 (Homo sapiens) (Q13285 whole entry, looked up, the tested form may be a part): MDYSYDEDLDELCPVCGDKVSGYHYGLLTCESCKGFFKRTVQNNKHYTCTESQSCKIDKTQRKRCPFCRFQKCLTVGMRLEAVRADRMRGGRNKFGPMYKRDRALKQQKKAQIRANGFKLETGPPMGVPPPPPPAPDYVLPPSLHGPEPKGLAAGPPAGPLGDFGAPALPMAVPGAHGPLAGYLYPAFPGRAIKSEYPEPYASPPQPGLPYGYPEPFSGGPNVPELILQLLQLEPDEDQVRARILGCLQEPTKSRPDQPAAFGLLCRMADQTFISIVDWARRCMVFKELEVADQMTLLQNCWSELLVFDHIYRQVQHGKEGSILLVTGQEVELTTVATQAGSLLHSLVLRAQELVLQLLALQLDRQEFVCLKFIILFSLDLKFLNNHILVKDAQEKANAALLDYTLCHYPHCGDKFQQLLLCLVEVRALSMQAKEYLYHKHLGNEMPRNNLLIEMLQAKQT

[16] = VP16 transactivation reporter inhibitors, counter-screen for LRH-1 inverse agonist project, cell-based, luminescence, high throughput (AID 651615; in the data active means inhibition above about 33%); details: Gal4-VP16 luciferase reporter cells, at 3.6 µM, hits give high values
[17] = tested on: DAF-12 nuclear receptor (Heterodera glycines), GAL4-LBD fusion; assay: H. glycines DAF-12 receptor agonists, confirmation, cell-based, luminescence, HEK293, GAL4-LBD fusion (AID 743050;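 active means mean activation over triplicate wells above the hit cutoff derived from the earlier primary screen, cut at about 11% in these data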;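 further: 0% = DMSO low control and 100% = 2 mM sodium butyrate high control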); details: HEK293 GAL4-hgDAF12 luciferase reporter, agonist mode; at 6.8 µM; hits give high values; percent of butyrate response
[18] = molecular target: Oxysterols receptor LXR-beta (Homo sapiens) (UniProt P55055); assay: LXR agonists, Gal4 luciferase reporter, confirmation, counter-screen for hgDAF-12 agonist project, cell-based, luminescence, HEK293, H. glycines campaign (AID 743051;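 active means mean activation of the triplicate above a set limit carried over from the primary screen, none filed active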); details: 24 h, at 6.8 µM, hits give high values
[19] = molecular target: Platelet-activating factor acetylhydrolase IB subunit alpha1 (Homo sapiens) (UniProt Q15102); assay: PAFAH1B3 enzyme inhibitors, confirmation, biochemical, fluorescence polarization, human (AID 493032;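 active means average inhibition over triplicate runs above the hit cutoff set in the earlier primary screen, cut at about 25% in these data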;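 further: 0% = enzyme with DMSO and 100% = wells lacking PAFAH1B3 protein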); details: recombinant PAFAH1B3, FP-Rh activity-based probe, at 3.39 µM, hits give high values
Chain of Platelet-activating factor acetylhydrolase IB subunit alpha1 (Homo sapiens) (Q15102 whole entry, looked up): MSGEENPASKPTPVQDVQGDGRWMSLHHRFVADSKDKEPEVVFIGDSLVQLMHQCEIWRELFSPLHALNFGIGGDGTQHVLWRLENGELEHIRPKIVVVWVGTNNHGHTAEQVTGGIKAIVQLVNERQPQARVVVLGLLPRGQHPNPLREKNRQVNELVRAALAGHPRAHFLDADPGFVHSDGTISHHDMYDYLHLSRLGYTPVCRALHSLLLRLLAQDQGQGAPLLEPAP

[20] = growth loss of phage-infected RecBCD+ E. coli, confirmation, RecBCD inhibitor project, absorbance, E. coli V66, T4 gene 2 phage (AID 651982;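 active means mean inhibition over triplicates exceeding the hit threshold derived in the original primary screen, cut at about 11% in these data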); details: E. coli V66 + T4 2- phage, growth OD; at 11.9 µM; hits give high values
[21] = E. coli viability inhibition, counter-screen for RecBCD inhibitor project, absorbance, high throughput (AID 651983; in the data active means inhibition above about 20%;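 further: E. coli strain V66 grown with compound alone and no phage infection; 0% = bacteria with DMSO vehicle only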); details: absorbance (OD) growth, at 11.9 µM, hits give high values
[22] = growth loss of phage-infected AddAB-carrying E. coli, confirmation, counter-screen for RecBCD inhibitor project, absorbance, E. coli V3065, T4 phage (AID 651984;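 active means mean inhibition above the solvent-only control wells' mean plus 3 SD, cut at about 22% in these data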;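 further: higher means less bacterial growth from phage killing when AddAB is blocked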); details: E. coli expressing H. pylori AddAB + T4 phage, OD growth; at 11.9 µM; hits give high values; gene 2 mutant T4, recBCD-deleted host

For `N#CC1=C(N)Oc2c(sc3ccccc23)C1c1ccco1` (centres undefined), the inhibition [1] was 55.6% (active), the inhibition [2] was 39.4% (active) and the activation [3] was -0.13% (inactive). For the same molecule, the activation [4] was 1.83% (inactive).
For `O=C(Nc1nc(-c2ccco2)c(-c2ccco2)s1)c1ccco1`, the inhibition [5] was 17.3% (inactive).
For `O=C(O)C(c1ccccc1)N1C(=O)/C(=C\c2ccc(-c3cccc(Cl)c3)o2)SC1=S` (centres undefined), the inhibition [5] was 55.4% (active).
For `CCOc1ccc(NS(=O)(=O)c2ccc(C(=O)NCC(c3ccccc3OC)N3CCCC3)cc2)cc1` (centres undefined), the inhibition [5] was 45.4% (active).
With `Cc1ccc(/C=N/NC(=O)c2cc3ccccc3cc2O)o1` the inhibition [5] was 9.89% (inactive) and the inhibition [6] was 38.8% (active).
With `N#C/C(=C\c1ccc(O)c(O)c1)C(=O)NCc1ccccc1` the inhibition [1] was 43.1% (active), the inhibition [2] was 6.24% (inactive) and the inhibition [6] was 84.8% (active). The inhibition [7] was 30.8% (active).
With `CC(C)(C)NC(=O)COC(=O)c1cc(Cl)ccc1[N+](=O)[O-]` the inhibition [8] was -4.38% (inactive), the inhibition [9] was 0.98% (inactive) and the inhibition [10] was -3.45% (inactive).
In the case of `Cc1nn(C)cc1N1C(=O)c2cccc3c(N)ccc(c23)C1=O`, the inhibition [11] is reported as 24% (active) and the inhibition [12] is reported as 26.6% (active).
In the case of `O=C(NCC1CCCO1)c1cc2c([nH]c3ccccc32)c(-c2ccc(F)cc2)n1` (centres undefined), the inhibition [13] is reported as 50.5% (active), the inhibition [14] is reported as 41.6% (active) and the inhibition [15] is reported as 50.1% (active). For the same molecule, the inhibition [16] was 27.2% (inactive).
For `CCC(=O)Nc1sc(C(=O)Nc2ccccc2)c(C)c1C(=O)OC`, the activation [17] was 9.78% (inactive) and the activation [18] was 0.28% (inactive).
For `CCN(CC)c1ccc(/C=N/Nc2nc(C)cc(C)n2)c(O)c1`, the inhibition [6] was 61.8% (active).
For `O=C(NCC1CCCO1)C(C(=O)c1ccccc1)n1cc(Cl)ccc1=O` (centres undefined), the inhibition [8] was -2.76% (inactive), the inhibition [9] was -0.21% (inactive) and the inhibition [10] was -1.24% (inactive).
With `COc1ccc(NC(=O)ON=C2c3ccccc3-c3ccccc32)cc1` the inhibition [19] was 29% (active).
In the case of `Cc1ccc(C(=O)/C=C/Nc2ccc(S(=O)(=O)Nc3onc(C)c3C)cc2)cc1`, the inhibition [8] is reported as 2.14% (inactive), the inhibition [9] is reported as 3.94% (inactive) and the inhibition [10] is reported as 2.93% (inactive).
In the case of `Cc1cccc(N=C2NC(=O)/C(=C/c3cn(C)c4ccccc34)S2)c1`, the inhibition [19] is reported as 17.3% (inactive).
For `NC(=O)NC(=O)C(OC(=O)CCNS(=O)(=O)c1ccccc1)c1ccccc1` (centres undefined), the inhibition [6] was 23.1% (inactive).
For `CN1C(c2ccc(F)cc2)=CS/C1=C(/C#N)c1nnc2n1-c1ccccc1SC2`, the inhibition [19] was 20.9% (inactive).
For `Cc1ccc(C)c(NC(=O)NNC(=O)c2ccc3ccccc3c2O)c1`, the inhibition [19] was 40.5% (active).
With `O=C(OCC(=O)c1cccs1)c1ccc([N+](=O)[O-])o1` the inhibition [8] was 73.1% (active), the inhibition [9] was 1.72% (inactive) and the inhibition [10] was 6.32% (inactive).
With `O=C1CCC(=O)N(O)CCCCCNC(=O)CCC(=O)N(O)CCCCCNC(=O)CCC(=O)N(O)CCCCCN1` the inhibition [8] was 31% (active), the inhibition [9] was 24.5% (active) and the inhibition [10] was 17.4% (inactive). For the same molecule, the inhibition [20] was 19.5% (active), the inhibition [21] was 25% (active) and the inhibition [22] was 29.4% (active).
In the case of `O=C(CN1CCN(S(=O)(=O)c2cc(Cl)ccc2Cl)CC1)c1ccc(O)c(O)c1`, the inhibition [6] is reported as 45.3% (active).
In the case of `COc1ccc(C(=O)COC(=O)c2ccc([N+](=O)[O-])s2)cc1OC`, the inhibition [19] is reported as 13.3% (inactive).
With `C=CCNC(=O)c1cc(-c2ccccc2O)on1` the inhibition [8] was -1.87% (inactive), the inhibition [9] was 1.86% (inactive) and the inhibition [10] was 0.32% (inactive).
For `O=C(Nc1ccc(Br)cn1)c1ccc([N+](=O)[O-])o1`, the inhibition [8] was 99.3% (active), the inhibition [9] was 11.8% (active) and the inhibition [10] was 30.2% (active). For the same molecule, the inhibition [13] was 11% (inactive), the inhibition [14] was 54.7% (active) and the inhibition [15] was 55.6% (active). For the same molecule, the inhibition [16] was -5.48% (inactive), the inhibition [20] was 7.78% (inactive) and the inhibition [21] was 9.86% (inactive). The inhibition [22] was 81.2% (active).
With `CCCN(CCC)C(=O)C1c2ccccc2Oc2ccccc21` the inhibition [6] was -8.94% (inactive).
For `Cc1cn(C2C=CC(CO)O2)c(=O)[nH]c1=O` (centres undefined), the inhibition [8] was 83.8% (active), the inhibition [9] was 6.53% (active) and the inhibition [10] was 42.2% (active). The inhibition [20] was 14.1% (active), the inhibition [21] was 8.16% (inactive) and the inhibition [22] was 54.6% (active).
With `O=[N+]([O-])c1ccc(N=Cc2c(O)ccc3ccccc23)cc1` the inhibition [8] was -0.99% (inactive), the inhibition [9] was -2.02% (inactive) and the inhibition [10] was -4.22% (inactive).
With `CC1=C(C(=O)OCc2ccccc2)C(c2ccco2)n2ncnc2N1` (centres undefined) the inhibition [8] was 0.55% (inactive), the inhibition [9] was 0.26% (inactive) and the inhibition [10] was -3.83% (inactive).
For `CC(=O)N(O)CCCCCNC(=O)CCC(=O)N(O)CCCCCNC(=O)CCC(=O)N(O)CCCCCNC(=O)CCC(=O)O`, the inhibition [8] was 13.8% (active), the inhibition [9] was 14.4% (active) and the inhibition [10] was 2.8% (inactive). For the same molecule, the inhibition [20] was 7.53% (inactive), the inhibition [21] was 11.4% (inactive) and the inhibition [22] was 12.5% (inactive).
